The full list was thinned out, with hits kept by preference.
Pf Dd2 growth: Plasmodium falciparum Dd2 growth inhibition; P. falciparum Dd2 growth, SYBR Green, 72 h; 120,000 compounds, 4.3% hits; AID 1347417; Potency, µM (series often up to 28.9 µM), without a hit: at the highest dose activity, negative = inhibition, hits mostly inhibitors; active = well fitted inhibition curve with a large enough effect;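 also: plate controls were DMSO vehicle for no effect and reference drug for full effect; nearly all actives have a fitted effect of over 65% in size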
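Infected erythrocytes (Dd2, 0.3% parasitemia, 2.5% hematocrit final) are added to compound in RPMI-1640/Albumax II medium, grown 72 h at 37C in low oxygen, then lysed with saponin/Triton-X containing SYBR Green and read by fluorescence.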
* marks the source's active call; other numbers are inactive results; [ ] = remark or other dose. Potency is read from the fitted curve at half-maximal effect.

Screening Cc1ccc(C)c(Nc2cc(C(=O)NCCCN(C)C3CCCCC3)c3ccccc3n2)c1 returned Pf Dd2 growth inactive.
CS(=O)(=O)N1CCCN(C(=O)CCCc2ccccc2)CCNC(=O)CC1c1ccccc1 (stereo not given) was read as Pf Dd2 growth -20%.
`O=C(Nc1cccc(Cl)c1)N1CCCCC1c1noc(COCC2CC2)n1` (stereo not given) gave Pf Dd2 growth -20%.
For CCCCN(CC)CCCNC(=O)c1cc2c(=O)[nH]c3ccccc3c2n1C the results were Pf Dd2 growth 8.9µM*.
CCCN(CCC)CCCNC(=O)c1cc2c(=O)[nH]c3ccccc3c2n1C was read as Pf Dd2 growth inactive.
`COc1ccccc1C(=O)NC1CCN(c2nnc3ccccn23)CC1` gave Pf Dd2 growth inactive.
For O=C1[C@@H]2C[C@@H](CN2C(=O)c2ccno2)Oc2ccccc2N1CC1CC1 the results were Pf Dd2 growth 6%[44.1 µM].
For COc1ncccc1-c1cc(C(=O)NCc2c(C)cc(C)[nH]c2=O)c2c(c1)N(C)CCO2 the results were Pf Dd2 growth -2%[44.1 µM].
CC1CCN(CCNC(=O)c2ccc(Cn3c(SCc4ccccc4)nc4cccnc43)cc2)CC1 was read as Pf Dd2 growth 10µM*.
`Cc1oc2c(c1C(=O)N(C)CCc1ccccn1)CN(Cc1cccc(F)c1)CC2` gave Pf Dd2 growth -26%.
Cc1ccc(-c2noc([C@@H]3Cc4nc[nH]c4CN3Cc3ccc(N(C)C)cc3)n2)cc1 was read as Pf Dd2 growth inactive.
For COc1cncc(NC(=O)C2=NO[C@@H]3CN(Cc4sccc4C)C[C@H]23)c1 the results were Pf Dd2 growth 19%[44.1 µM].
For CN1[C@@H](CCC(=O)Nc2ccccc2)CNC(=O)[C@@H]2[C@H]1CCN2CC(C)(C)C the results were Pf Dd2 growth inactive.
COc1ccc(-c2noc(-c3ccc(N4C[C@H]5CC[C@H]4C5)nc3)n2)cc1 was read as Pf Dd2 growth -17%.
`O=C(NCc1ccncc1)C1Cn2cccc2C(=O)N1Cc1ccccc1` (stereo not given) gave Pf Dd2 growth inactive.
`COCCNC(=O)[C@H]1C[C@H](Oc2ccccc2)CN1S(=O)(=O)c1c(C)noc1C` gave Pf Dd2 growth -9%.
`Cc1ccc(-c2nnc3ccc(N(C)c4cccc(C)c4)nn23)nc1` gave Pf Dd2 growth inactive.
Screening O=C(c1ccc(Cl)s1)N1CCC(n2cc(-c3nc(-c4ccccc4)no3)nn2)CC1 returned Pf Dd2 growth -1%.
For CN(Cc1ccc(F)cc1)C1CCCc2ccccc21 (stereo not given) the results were Pf Dd2 growth inactive.
COC[C@@H]1CN(Cc2ccc(F)c(F)c2)C[C@H]1C(=O)NC1CC1 was read as Pf Dd2 growth -30%.
`CC(C)c1ccc(C(=O)N2CC3CC(C2)[C@H]2CCCC(=O)N2C3)cc1` (stereo not given in full) gave Pf Dd2 growth -7%.
For COc1ccc(N2CC(C(=O)NCC(F)F)NC2=O)cc1 (stereo not given) the results were Pf Dd2 growth -8%[44.1 µM].
CC(C)CN1C(=O)c2ccccc2C(C(=O)Nc2ccccn2)C12CCCC2 (stereo not given) was read as Pf Dd2 growth 14µM*.
CCOc1ccc2oc(=O)cc(CN3CCN(c4ccccc4)CC3)c2c1 was read as Pf Dd2 growth inactive.
`Cc1cnn(CC(=O)N2CCCCCCNC(=O)[C@@H]3CCCC[C@@H]32)c1` gave Pf Dd2 growth 10%.
`CC(C)Cc1cn(C2CCN(CC(C)c3ccccc3)CC2)nn1` (stereo not given) gave Pf Dd2 growth -9%.
For CCC1=C(C(=O)OC)C(c2ccccc2F)N2C(CC(=O)N3CCCC3)=CSC2=N1 (stereo not given) the results were Pf Dd2 growth -12%.
O=C(c1ccco1)N1CCC(c2noc(CO)n2)C1 (stereo not given) was read as Pf Dd2 growth -18%.
CCn1ccnc1CN1CCc2[nH]cnc2C1c1ccc(OC)c(F)c1F (stereo not given) was read as Pf Dd2 growth -25%.
CCOc1ccc2c(n1)CCN(C(=O)Cc1c(C)noc1C)C2 was read as Pf Dd2 growth inactive.
`Fc1ccccc1OCc1nc(C2CCCNC2)no1` (stereo not given) gave Pf Dd2 growth inactive.
O=C(CSc1n[nH]c(-c2ccccc2)n1)N1CCN(c2ccc(F)cc2)CC1 was read as Pf Dd2 growth 5%.
Screening CN1CCC(OC2CCN(C(=O)c3ccc(Cl)cc3)CC2)CC1 returned Pf Dd2 growth inactive.
Screening O=C(c1ccccn1)N1CCC(n2c(=O)[nH]c3ccccc32)CC1 returned Pf Dd2 growth 4%[44.1 µM].
Screening O=C(Cn1c(-c2cccs2)cc2cc(F)ccc21)NCCCN1CCN(c2ccc(F)cc2)CC1 returned Pf Dd2 growth 6.3µM*.
`CC[C@@H]1[C@@H](NC(=O)Cc2csc(C(C)=O)c2)[C@@H]2CCO[C@H]12` gave Pf Dd2 growth -2%.
For O[C@]1(c2ccccc2)CCN(Cc2ccncc2)C[C@H]1N1CCCC1 the results were Pf Dd2 growth 0.71µM*.
COc1cc(=O)n2c(c1C(=O)NCC1CCOc3ccccc3C1)CCNCC2 (stereo not given) was read as Pf Dd2 growth -5%.
Screening CCOc1ccc(N2CC(NC(=O)Cc3cccs3)CC2=O)cc1 (stereo not given) returned Pf Dd2 growth inactive.
Screening Cc1ccc(C(=O)NCC2Cn3cccc3C(=O)N2CC(C)C)cn1 (stereo not given) returned Pf Dd2 growth -13%.
`CCOC(=O)c1c(NC(=O)c2ccc(Br)cc2)sc2c1CCCC2` gave Pf Dd2 growth 1%.
Screening COc1ccc(C(=O)NC2CCN(C(=O)N3CC4CC(C3)[C@H]3CCCC(=O)N3C4)CC2)c(OC)n1 (stereo not given in full) returned Pf Dd2 growth 5µM*.
`CCc1ccc(CNC(=O)c2ccc(CSc3nc4ccncc4n3Cc3ccc(OC)cc3)cc2)cc1` gave Pf Dd2 growth 13µM*.
For CCOC(=O)C1=C(C)N=C2SC=C(CC(=O)N3CCOCC3)N2C1c1cccc([N+](=O)[O-])c1 (stereo not given) the results were Pf Dd2 growth inactive.
For C[C@]1(CO)[C@H]2Cc3sc(NC(=O)c4ccco4)nc3[C@@H](CC(=O)NCc3cccnc3)[C@]2(C)CC[C@H]1O the results were Pf Dd2 growth 7.1µM*.
`O=C([C@@H]1C[C@H](F)CN1C(=O)Nc1cccc(Br)c1)N1CCCCC1` gave Pf Dd2 growth inactive.
CCOc1ccc(-c2cn3c(n2)sc2cc(C(=O)NCCC4=CCCCC4)ccc23)cc1 was read as Pf Dd2 growth 7.1µM*.
`Cc1ccc(NC(=O)N2CCC(Oc3ncccc3C(=O)N(C)C)C2)cc1` (stereo not given) gave Pf Dd2 growth -14%.
COCCNC(=O)C(NC(=O)c1ccc(F)cc1)C1CCN(C(=O)C2CC2)CC1 (stereo not given) was read as Pf Dd2 growth 9%.
Screening COc1ccc(NC(=O)c2sc3nc(C)c(C(=O)Nc4ccc(C)cc4C)c(-c4sccc4C)c3c2N)cc1 returned Pf Dd2 growth 3.2µM*.
CCN1c2cc(C(=O)Nc3ccc(Cl)c(C)c3)ccc2C(=O)N2CCCCCC21 (stereo not given) was read as Pf Dd2 growth 6.3µM*.
`CC(CNC(=O)c1ccc(CSc2nc3ccncc3n2Cc2ccc(F)cc2)cc1)c1ccccc1` (stereo not given) gave Pf Dd2 growth 4.5µM*.
For CN1CCN(C(=O)CSCc2ccccc2Cl)[C@H]2CS(=O)(=O)C[C@H]21 the results were Pf Dd2 growth -10%.
Screening CCn1c(CO)nnc1C1CC(NC(=O)Cc2c(C)[nH]c(=O)[nH]c2=O)C1 (stereo not given) returned Pf Dd2 growth 1%.
For CCCCN(CC)CCCNC(=O)c1cn(C)c(=O)c2c1c1ccccc1n2C the results were Pf Dd2 growth inactive.
Screening Cc1ccc(Cl)cc1N1CCN(C(c2ccc(F)cc2)c2nnc(-c3ccccc3)o2)CC1 (stereo not given) returned Pf Dd2 growth 7.9µM*.
